# Assays:
# [1] = target: Serine/threonine-protein kinase MARK2 (Homo sapiens) (UniProt Q7KZI7); conditions: at 1 µM
# [2] = target: PAS domain-containing serine/threonine-protein kinase (Homo sapiens) (UniProt Q96RG2); conditions: at 0.1 µM
# [3] = target: PAS domain-containing serine/threonine-protein kinase (Homo sapiens) (UniProt Q96RG2); conditions: at 1 µM
# [4] = target: Phosphorylase b kinase gamma catalytic chain, skeletal muscle/heart isoform (Homo sapiens) (UniProt Q16816); conditions: at 0.1 µM
# [5] = target: Phosphorylase b kinase gamma catalytic chain, skeletal muscle/heart isoform (Homo sapiens) (UniProt Q16816); conditions: at 1 µM
# [6] = target: T1, Phosphorylase b kinase gamma catalytic chain, liver/testis isoform (Homo sapiens) (UniProt P15735); conditions: at 0.1 µM
# T1 sequence (whole entry): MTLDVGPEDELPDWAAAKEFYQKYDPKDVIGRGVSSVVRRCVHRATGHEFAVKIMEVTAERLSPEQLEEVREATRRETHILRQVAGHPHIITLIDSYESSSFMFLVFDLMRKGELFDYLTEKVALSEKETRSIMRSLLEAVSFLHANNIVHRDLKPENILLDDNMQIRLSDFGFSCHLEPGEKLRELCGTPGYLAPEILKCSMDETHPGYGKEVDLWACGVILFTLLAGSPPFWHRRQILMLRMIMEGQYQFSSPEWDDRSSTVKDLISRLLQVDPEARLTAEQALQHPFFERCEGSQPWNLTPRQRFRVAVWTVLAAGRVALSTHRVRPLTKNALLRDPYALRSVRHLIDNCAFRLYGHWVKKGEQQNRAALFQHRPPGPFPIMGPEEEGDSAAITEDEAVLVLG
# [7] = target: T1, Phosphorylase b kinase gamma catalytic chain, liver/testis isoform (Homo sapiens); conditions: at 1 µM
# [8] = target: Serine/threonine-protein kinase pim-1 (Homo sapiens) (UniProt P11309); conditions: at 0.1 µM
# [9] = target: Serine/threonine-protein kinase pim-1 (Homo sapiens) (UniProt P11309); conditions: at 1 µM
# [10] = target: Serine/threonine-protein kinase pim-2 (Homo sapiens) (UniProt Q9P1W9); conditions: at 0.1 µM
# [11] = target: Serine/threonine-protein kinase pim-2 (Homo sapiens) (UniProt Q9P1W9); conditions: at 1 µM
# [12] = target: Serine/threonine-protein kinase pim-3 (Homo sapiens) (UniProt Q86V86); conditions: at 0.1 µM
# [13] = target: Serine/threonine-protein kinase pim-3 (Homo sapiens) (UniProt Q86V86); conditions: at 1 µM
# [14] = target: T2, MAP kinase-activated protein kinase 5 (Homo sapiens) (UniProt Q8IW41); conditions: at 0.1 µM
# T2 sequence (whole entry): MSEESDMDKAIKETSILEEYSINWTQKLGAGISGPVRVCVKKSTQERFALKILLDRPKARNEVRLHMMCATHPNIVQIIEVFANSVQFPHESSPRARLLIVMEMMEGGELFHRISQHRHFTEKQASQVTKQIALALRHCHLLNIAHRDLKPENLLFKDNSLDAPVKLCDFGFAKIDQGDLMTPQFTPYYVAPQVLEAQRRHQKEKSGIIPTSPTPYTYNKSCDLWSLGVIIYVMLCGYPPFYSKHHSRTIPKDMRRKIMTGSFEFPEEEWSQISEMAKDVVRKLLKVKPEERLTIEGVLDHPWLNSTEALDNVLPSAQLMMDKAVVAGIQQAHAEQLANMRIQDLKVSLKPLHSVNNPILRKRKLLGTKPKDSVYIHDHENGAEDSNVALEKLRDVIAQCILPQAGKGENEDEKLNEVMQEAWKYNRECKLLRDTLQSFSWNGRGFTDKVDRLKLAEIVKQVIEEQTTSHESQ
# [15] = target: T2, MAP kinase-activated protein kinase 5 (Homo sapiens); conditions: at 1 µM
# [16] = target: Serine/threonine-protein kinase SIK1 (Homo sapiens) (UniProt P57059); conditions: at 0.1 µM
# [17] = target: Serine/threonine-protein kinase SIK1 (Homo sapiens) (UniProt P57059); conditions: at 1 µM
# [18] = target: Serine/threonine-protein kinase SIK2 (Homo sapiens) (UniProt Q9H0K1); conditions: at 0.1 µM
# [19] = target: Serine/threonine-protein kinase SIK2 (Homo sapiens) (UniProt Q9H0K1); conditions: at 1 µM
# [20] = target: T3, Serine/threonine-protein kinase TBK1 (Homo sapiens) (UniProt Q9UHD2); conditions: at 0.1 µM;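 also: values are the mean TBK1 inhibition, taken from the GSK PKIS screening data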
# T3 sequence (whole entry): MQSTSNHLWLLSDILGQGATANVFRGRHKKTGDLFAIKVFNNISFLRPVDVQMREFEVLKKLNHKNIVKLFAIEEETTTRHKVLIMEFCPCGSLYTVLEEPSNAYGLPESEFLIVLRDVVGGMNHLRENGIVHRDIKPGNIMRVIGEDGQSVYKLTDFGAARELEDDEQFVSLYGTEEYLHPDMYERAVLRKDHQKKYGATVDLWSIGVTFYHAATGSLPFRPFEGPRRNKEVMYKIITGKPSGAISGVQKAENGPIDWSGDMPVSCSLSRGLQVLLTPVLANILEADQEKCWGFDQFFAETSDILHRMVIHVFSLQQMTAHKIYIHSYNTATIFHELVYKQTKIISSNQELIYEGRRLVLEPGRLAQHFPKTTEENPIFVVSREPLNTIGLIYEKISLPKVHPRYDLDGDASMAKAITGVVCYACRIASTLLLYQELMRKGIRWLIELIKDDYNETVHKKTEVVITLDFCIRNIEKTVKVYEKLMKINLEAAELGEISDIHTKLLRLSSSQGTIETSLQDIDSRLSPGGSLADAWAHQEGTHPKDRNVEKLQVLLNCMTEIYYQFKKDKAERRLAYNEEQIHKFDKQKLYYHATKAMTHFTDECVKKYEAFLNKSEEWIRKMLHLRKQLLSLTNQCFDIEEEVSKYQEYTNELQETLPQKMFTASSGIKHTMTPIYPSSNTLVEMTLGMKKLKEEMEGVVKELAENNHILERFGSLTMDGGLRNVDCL
# Chain of Serine/threonine-protein kinase MARK2 (Homo sapiens) (Q7KZI7 whole entry, the tested form may be a part): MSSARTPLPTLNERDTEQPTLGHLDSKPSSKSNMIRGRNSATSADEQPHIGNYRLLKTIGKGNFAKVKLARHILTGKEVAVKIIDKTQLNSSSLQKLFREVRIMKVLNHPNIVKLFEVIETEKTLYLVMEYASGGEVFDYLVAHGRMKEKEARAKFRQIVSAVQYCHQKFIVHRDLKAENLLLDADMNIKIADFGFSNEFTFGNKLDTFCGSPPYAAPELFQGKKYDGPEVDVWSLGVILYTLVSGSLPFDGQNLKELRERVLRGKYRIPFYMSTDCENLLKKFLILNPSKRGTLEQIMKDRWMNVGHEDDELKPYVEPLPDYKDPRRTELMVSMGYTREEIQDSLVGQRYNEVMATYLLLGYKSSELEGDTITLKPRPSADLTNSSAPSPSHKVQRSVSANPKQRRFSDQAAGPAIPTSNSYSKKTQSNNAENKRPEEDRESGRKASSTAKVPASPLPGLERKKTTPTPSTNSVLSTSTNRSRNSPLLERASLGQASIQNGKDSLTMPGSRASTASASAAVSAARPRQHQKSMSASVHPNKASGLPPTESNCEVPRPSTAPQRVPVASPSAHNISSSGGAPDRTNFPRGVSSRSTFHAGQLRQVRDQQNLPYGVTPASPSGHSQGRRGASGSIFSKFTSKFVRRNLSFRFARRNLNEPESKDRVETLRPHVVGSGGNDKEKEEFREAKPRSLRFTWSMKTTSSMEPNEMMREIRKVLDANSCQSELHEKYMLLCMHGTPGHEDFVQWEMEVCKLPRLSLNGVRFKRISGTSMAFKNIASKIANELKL
# Chain of PAS domain-containing serine/threonine-protein kinase (Homo sapiens) (Q96RG2 whole entry, the tested form may be a part, canonical isoform): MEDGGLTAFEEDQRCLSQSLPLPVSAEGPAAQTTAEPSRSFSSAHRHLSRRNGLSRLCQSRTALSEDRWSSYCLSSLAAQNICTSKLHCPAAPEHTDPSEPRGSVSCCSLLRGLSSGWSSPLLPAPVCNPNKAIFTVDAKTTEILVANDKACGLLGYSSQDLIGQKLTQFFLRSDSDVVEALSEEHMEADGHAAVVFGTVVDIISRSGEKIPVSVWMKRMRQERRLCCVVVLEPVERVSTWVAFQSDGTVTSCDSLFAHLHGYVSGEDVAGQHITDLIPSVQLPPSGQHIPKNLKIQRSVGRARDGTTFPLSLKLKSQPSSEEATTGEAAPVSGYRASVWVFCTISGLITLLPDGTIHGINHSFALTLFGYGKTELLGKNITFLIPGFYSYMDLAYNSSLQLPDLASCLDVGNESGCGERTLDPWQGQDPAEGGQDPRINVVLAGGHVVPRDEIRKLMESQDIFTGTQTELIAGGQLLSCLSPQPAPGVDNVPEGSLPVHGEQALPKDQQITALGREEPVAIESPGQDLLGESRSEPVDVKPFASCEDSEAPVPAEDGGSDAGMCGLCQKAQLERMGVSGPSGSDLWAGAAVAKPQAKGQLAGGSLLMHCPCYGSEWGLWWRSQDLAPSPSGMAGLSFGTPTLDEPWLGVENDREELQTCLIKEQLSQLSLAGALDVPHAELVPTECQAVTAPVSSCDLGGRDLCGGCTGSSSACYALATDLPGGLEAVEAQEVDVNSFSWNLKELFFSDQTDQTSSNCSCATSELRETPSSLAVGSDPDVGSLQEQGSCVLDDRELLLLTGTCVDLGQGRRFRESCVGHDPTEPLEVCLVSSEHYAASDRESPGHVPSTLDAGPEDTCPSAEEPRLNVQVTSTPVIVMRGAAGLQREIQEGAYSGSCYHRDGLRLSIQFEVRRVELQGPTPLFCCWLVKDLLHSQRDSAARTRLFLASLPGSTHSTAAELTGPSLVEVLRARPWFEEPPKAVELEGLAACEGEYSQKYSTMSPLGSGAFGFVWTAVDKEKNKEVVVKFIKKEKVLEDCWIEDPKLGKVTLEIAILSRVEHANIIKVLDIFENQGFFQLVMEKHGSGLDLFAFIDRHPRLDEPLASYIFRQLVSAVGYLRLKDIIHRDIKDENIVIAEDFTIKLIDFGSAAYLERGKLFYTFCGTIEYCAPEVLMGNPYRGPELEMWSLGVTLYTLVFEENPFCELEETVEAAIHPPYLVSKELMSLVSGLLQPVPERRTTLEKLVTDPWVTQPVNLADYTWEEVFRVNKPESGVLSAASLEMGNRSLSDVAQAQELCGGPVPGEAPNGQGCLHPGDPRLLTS
# Chain of Serine/threonine-protein kinase pim-1 (Homo sapiens) (P11309 whole entry, looked up): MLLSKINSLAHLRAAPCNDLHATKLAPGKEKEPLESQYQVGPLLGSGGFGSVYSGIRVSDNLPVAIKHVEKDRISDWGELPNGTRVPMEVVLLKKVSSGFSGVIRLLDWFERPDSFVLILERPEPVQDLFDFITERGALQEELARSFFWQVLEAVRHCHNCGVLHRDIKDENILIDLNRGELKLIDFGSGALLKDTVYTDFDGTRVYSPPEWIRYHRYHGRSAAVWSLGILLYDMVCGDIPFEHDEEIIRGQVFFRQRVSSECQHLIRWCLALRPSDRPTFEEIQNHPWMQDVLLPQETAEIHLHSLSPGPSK
# Chain of Serine/threonine-protein kinase pim-2 (Homo sapiens) (Q9P1W9 whole entry, looked up): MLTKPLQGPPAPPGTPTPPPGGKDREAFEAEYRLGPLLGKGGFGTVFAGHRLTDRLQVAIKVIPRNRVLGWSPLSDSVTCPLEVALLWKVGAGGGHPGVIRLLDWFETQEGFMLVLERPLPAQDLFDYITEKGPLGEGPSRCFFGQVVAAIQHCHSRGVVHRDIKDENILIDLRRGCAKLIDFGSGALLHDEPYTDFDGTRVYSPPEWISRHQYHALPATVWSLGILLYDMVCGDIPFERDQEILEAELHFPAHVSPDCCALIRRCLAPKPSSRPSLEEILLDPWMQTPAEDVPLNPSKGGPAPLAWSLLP
# Chain of Serine/threonine-protein kinase SIK1 (Homo sapiens) (P57059 whole entry): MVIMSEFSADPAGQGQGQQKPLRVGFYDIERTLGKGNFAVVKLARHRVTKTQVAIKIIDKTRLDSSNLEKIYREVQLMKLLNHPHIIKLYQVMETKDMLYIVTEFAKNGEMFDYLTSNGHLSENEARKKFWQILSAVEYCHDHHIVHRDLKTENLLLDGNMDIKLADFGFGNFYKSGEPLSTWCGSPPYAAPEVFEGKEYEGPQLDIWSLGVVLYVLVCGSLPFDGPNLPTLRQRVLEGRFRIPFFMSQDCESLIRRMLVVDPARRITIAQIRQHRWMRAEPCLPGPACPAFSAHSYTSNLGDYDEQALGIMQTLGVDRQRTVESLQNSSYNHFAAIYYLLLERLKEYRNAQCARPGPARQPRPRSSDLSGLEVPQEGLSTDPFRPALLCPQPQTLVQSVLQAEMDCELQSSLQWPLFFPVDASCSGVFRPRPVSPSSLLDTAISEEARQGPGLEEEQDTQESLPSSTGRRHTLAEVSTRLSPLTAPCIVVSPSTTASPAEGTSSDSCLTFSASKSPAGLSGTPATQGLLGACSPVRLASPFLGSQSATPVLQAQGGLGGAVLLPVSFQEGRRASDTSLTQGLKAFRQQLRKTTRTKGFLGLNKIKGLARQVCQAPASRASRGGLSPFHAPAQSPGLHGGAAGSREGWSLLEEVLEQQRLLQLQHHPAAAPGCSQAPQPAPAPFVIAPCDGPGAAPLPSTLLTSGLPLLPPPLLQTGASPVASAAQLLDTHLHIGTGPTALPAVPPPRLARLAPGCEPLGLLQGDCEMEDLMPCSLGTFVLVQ
# Chain of Serine/threonine-protein kinase SIK2 (Homo sapiens) (Q9H0K1 whole entry, looked up): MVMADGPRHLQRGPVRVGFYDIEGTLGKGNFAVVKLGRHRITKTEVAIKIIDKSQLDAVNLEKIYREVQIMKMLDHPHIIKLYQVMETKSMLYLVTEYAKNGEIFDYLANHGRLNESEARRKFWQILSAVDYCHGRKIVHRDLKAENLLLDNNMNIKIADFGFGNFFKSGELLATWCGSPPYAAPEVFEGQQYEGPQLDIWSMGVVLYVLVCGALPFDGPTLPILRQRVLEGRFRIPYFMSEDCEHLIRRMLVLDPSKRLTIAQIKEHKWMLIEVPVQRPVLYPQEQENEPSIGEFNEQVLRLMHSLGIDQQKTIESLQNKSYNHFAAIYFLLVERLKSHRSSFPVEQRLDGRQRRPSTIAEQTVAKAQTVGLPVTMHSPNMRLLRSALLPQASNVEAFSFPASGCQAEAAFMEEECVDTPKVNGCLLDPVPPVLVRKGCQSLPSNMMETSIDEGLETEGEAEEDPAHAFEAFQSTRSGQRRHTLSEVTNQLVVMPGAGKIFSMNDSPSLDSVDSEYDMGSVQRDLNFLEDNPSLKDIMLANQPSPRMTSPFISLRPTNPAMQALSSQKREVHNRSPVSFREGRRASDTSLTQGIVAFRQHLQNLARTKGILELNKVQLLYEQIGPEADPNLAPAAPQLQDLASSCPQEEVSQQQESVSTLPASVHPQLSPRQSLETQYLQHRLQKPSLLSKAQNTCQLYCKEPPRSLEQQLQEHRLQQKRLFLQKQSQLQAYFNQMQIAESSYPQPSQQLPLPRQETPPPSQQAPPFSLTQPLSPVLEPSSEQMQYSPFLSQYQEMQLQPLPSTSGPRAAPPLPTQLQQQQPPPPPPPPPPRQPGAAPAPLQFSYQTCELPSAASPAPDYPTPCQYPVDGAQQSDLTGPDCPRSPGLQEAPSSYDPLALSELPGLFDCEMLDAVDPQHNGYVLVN
Compound,inhibition [1] [%],inhibition [2] [%],inhibition [3] [%],inhibition [4] [%],inhibition [5] [%],inhibition [6] [%],inhibition [7] [%],inhibition [8] [%],inhibition [9] [%],inhibition [10] [%],inhibition [11] [%],inhibition [12] [%],inhibition [13] [%],inhibition [14] [%],inhibition [15] [%],inhibition [16] [%],inhibition [17] [%],inhibition [18] [%],inhibition [19] [%],inhibition [20] [%]
CS(=O)(=O)CCNCc1coc(-c2ccc3ncnc(Nc4ccc(OCc5ccccc5)cc4)c3c2)c1,2.39,0.45,0.89,2.33,6.25,3.94,3.59,1.45,1.25,-0.56,0.48,1.2,3.43,1.41,1.21,1.7,8.27,-0.18,5.7,2.64
Cc1ccc2c(-c3ccnc(Nc4ccccc4)n3)c(-c3ccc(F)cc3)nn2n1,1.15,0.46,-1.64,1.5,4.45,4.39,1.91,-0.18,-0.05,-0.3,0.72,-1.46,-3.61,0.87,-0.35,1.9,24.1,13.3,33.2,1.85
COc1ccc2c(-c3ccnc(Nc4cccc(OC(F)(F)F)c4)n3)cnn2n1,2.62,-0.05,0.2,2.28,8.92,6.32,8.34,1.24,0.36,-0.29,0.02,0.74,1.07,1.98,3.27,7.04,12.8,9.16,12.1,7.22
COc1cc(N2CCN(C(C)C)CC2)ccc1Nc1nc(Nc2ccc(F)cc2C(N)=O)c2cc[nH]c2n1,39.3,-0.71,2.69,58.2,78.1,19.1,64.7,3.27,25.3,-0.44,1.98,1.69,19.9,1.95,16,7.46,14.3,3.18,8.56,3.02
COc1cc2c(cc1Nc1nc(Nc3ccsc3C(N)=O)c3cc[nH]c3n1)N(C(=O)CN(C)C)CCC2(C)C,9,-1.55,-1.18,18.5,62,5.83,6.91,68.4,93.3,2.12,11.9,18.4,68.1,1.65,3.7,2.02,7.92,7.71,7.78,11.3
CCOc1ccc2c(-c3ccnc(Nc4cccc(C(F)(F)F)c4)n3)cnn2n1,0.82,0.62,0.46,2.65,6.48,3.64,3.92,-1.05,-1.35,0.55,-0.33,-1.1,-1.96,0.3,-0.41,2.46,3.82,2.86,3.43,2.13
O=C(Nc1n[nH]c2cc(-c3ccc(F)cc3)ccc12)C1CC1,2.24,-0.52,-1.02,3.89,6.4,6.96,2.35,0.88,3.11,-0.18,1.49,0.08,0.99,1.06,5.12,4.89,6.8,5.76,7.9,2.6
COc1cc(/C=N/Nc2ncnc3[nH]ncc23)ccc1O,17.5,-0.24,1.75,4.58,16.6,4.03,8.53,1.55,10.9,0.15,4.24,2.9,21.5,1.2,2.2,2.8,26.7,8.34,33.1,4.18
CNC(=O)c1cc(-c2ccc(F)cc2)cc(-c2ccc(S(=O)(=O)N3CCCC3)cc2)c1N,1.52,0.47,-0.16,2.9,4.24,3.8,3.18,0.06,0.44,-0.39,0.43,-1.52,-0.11,0.53,0.97,6.18,6.6,3.18,5.07,0.38
c1ccc(-c2nc3n(c2-c2ccc4c(c2)OCO4)CCC3)nc1,1.22,-5.85,-0.24,3.66,2.79,1.19,0.01,0.37,0.72,-0.34,0.83,0.35,1.07,0.81,0.42,2.02,4.54,0.11,3.1,1
CN1CCC(n2cnc(-c3ccc(F)cc3)c2-c2ccnc(N)n2)CC1,-0.63,-0.52,1.84,1.61,5.65,2.82,2.94,2.59,19.3,0.18,6.09,2.48,21.3,1,1.6,2.58,7.47,7.38,21.9,-1.27
COc1cc2ncn(-c3cc(OCc4ccccc4C(F)(F)F)c(C(=O)N(C)C)s3)c2cc1OC,-0.58,-1.08,0.41,-0.58,1.87,-1.54,-0.32,0.36,-0.31,-0.26,0.27,-0.34,0.56,0.07,0.04,2.6,15.2,4.39,9.54,2.13
c1cc(-c2cnn3nc(N4CCOCC4)ccc23)nc(NC2CC2)n1,7.93,0.49,-0.94,3.94,29.5,6.12,12.2,0.22,3.37,-0.29,0.92,-0.59,4.8,1.08,0.41,7.04,5.66,6.34,7.7,3.02
CCn1c(-c2nonc2N)nc2c(C#CC(C)(C)O)nc(OC[C@H](N)c3ccccc3)cc21,18.1,-0.65,8.04,2.23,-1.37,2.76,5.27,1.54,3.63,0.71,3.44,0.83,4.27,0.68,1.6,3.53,7.29,1.31,-1.51,3.75

# Source: ChEMBL document CHEMBL1961873, “Compounds: GSK PKIS; Assays: Nanosyn kinase panel” (2012)
